Data from ChEMBL document CHEMBL3988442, “University of Dundee, Small-Polar-MMV Screening Library” (2021).
In all, about 48,000 compounds went through this assay and about 13,000 (27%) showed an effect of 50% or more. This is one part of the list.

system: Wolbachia pipientis; assay: Anti-Wolbachia Cell-Based Screen; format: functional; set-up: scale not given: in the data most compounds retested in dose-response had high values; conditions: 5 µM

SMILES	Percent Effect [%]
CCOC(=O)N1CC(C)=C(C)CN1C(=O)Nc1ccc(Cl)c(Cl)c1	122.4
Cc1noc(C2CCC3(CCN(C(=O)c4ccnnc4)CC3)O2)n1 (configuration not stated)	98.77
N#Cc1cc2c(=O)n(CC(O)Cc3ccccc3)ccc2[nH]c1=O (configuration not stated)	-6.856
CN1CC(=O)N(c2ccccc2)CC12CCN(Cc1cccnc1)C2.O=C(O)C(F)(F)F.O=C(O)C(F)(F)F.O=C(O)C(F)(F)F (configuration not stated)	-4.544
CCc1c(C)nc2n(c1=O)CC(C(=O)NCc1cccs1)CS2 (configuration not stated)	101.3
CC(C)(C)c1coc([C@@H]2COCCN2Cc2ccccn2)n1	-4.744
CCn1ccnc1-c1nc2cc(S(=O)(=O)N3CCCC3)ccc2n1C	-1.841
CCC(=O)N1CCC(NC2CCCC2)C1 (configuration not stated)	-2.557
CCN(Cc1nonc1C)C(=O)c1ccc(Br)o1	1.066
O=C(c1cccc(CN2CCCC2)c1)N1CCCC(n2cncn2)C1 (configuration not stated)	-4.839
Cc1ccc(CN2C[C@@H]3CN(CC4CCOCC4)CCO[C@@H]3C2)s1.O=C(O)C(F)(F)F.O=C(O)C(F)(F)F	-6.305
CN(Cc1ccccc1)C(=O)CN1CCCC(Cn2cncn2)C1 (configuration not stated)	97.22
CCOCC(O)CN1CCN(C(=O)c2ccsc2)CC1 (configuration not stated)	-6.282
CN(CC(=O)NC1CCOCC1)C1CCCN(c2cccnn2)C1 (configuration not stated)	137.1
COC(=O)N1CCC(Nc2cccc(F)c2C(C)=O)C1 (configuration not stated)	18.09
COc1ccc(C(=O)NC2CCN(c3ncccn3)CC2)cc1F	13.96
CCN(CC(=O)NC(C)C)C(=O)C(C)(C)c1ccc2c(c1)OCCO2	-2.563
Cc1c[nH]c(CN2CCCCC2CCn2cccn2)c(C)c1=O (configuration not stated)	21.06
COc1cccc(OC)c1C(=O)N1CC(=O)N(C2CCC2)CC(O)C1 (configuration not stated)	125.2
c1ccc(Cc2noc(-c3ccc(NCC4COCCO4)nc3)n2)cc1 (configuration not stated)	114.1
COCc1ncn2c1CN(C(=O)c1ccc3ccccc3n1)CC2.O=C(O)C(F)(F)F	86.38
CC(C)c1cc(C(=O)N2CCN(Cc3ccsc3)CC2)n[nH]1	8.435
Cc1cnn(C2CCCN(C(=O)c3ccc(N(C)C)nn3)C2)c1 (configuration not stated)	-2.152
CN(C)CCN1CCN(Cc2cccc(C#N)c2)Cc2cccnc21.O=C(O)C(F)(F)F.O=C(O)C(F)(F)F.O=C(O)C(F)(F)F	101.9
COc1ccc(OCCN(C)CCCn2cnc3c(N)ncnc32)cc1	102.2
CN1CCN(C(=O)Cn2nc(C(F)(F)F)c(Br)c2C2CC2)CC1	120.3

SMILES	Percent Effect [%]
COC(C(=O)N1CCCN(Cc2cscn2)CC1)c1ccccc1 (configuration not stated)	-16.29
Cc1ncnc2c1CCN(Cc1cccs1)CC2.O=C(O)C(F)(F)F	-21.74
C=C(C)COCCNC(=O)N1CCc2c(cccc2OC)C1	-14.6
CCN(CC)S(=O)(=O)NCCc1cc(C)ccc1OC	2.679
CC(O)CN1CCC(CN(C)Cc2ccc(C#N)cc2)CC1 (configuration not stated)	-6.641
O=C(CN1CCN(c2ncnc3cccc(F)c23)CC1)N1CCCC1	6.401
COc1c(C)cnc(CN(C)C(=O)c2cccc(NC(N)=O)c2)c1C	7.754
Fc1cccc(CNCC2OCCc3cn(CC4CCOCC4)nc32)c1.O=C(O)C(F)(F)F (configuration not stated)	-13.58
CC(=O)N1CCOC[C@H](Oc2ccc(C(F)(F)F)cc2)C1	-13.29
CC(C)NC(=O)N1CCN2C(=O)N(Cc3ccc(F)cc3)C[C@H]2C1	1.439
O=C(NC1(c2nccs2)CCCC1)c1[nH]nc(C2CC2)c1Cl	-0.1495
CCN(CCCc1ccccc1C)S(C)(=O)=O	5.478
O=C(O)C(F)(F)F.O=C(O)C(F)(F)F.O=C1CC(c2ccncc2)C2(CCN(CC3CC3)CC2)N1 (configuration not stated)	90.78
CSc1ncccc1C(=O)N(C)CCc1scnc1C	0.9599
Cc1ccc(O)c(CN(Cc2ccccc2)Cc2nccs2)n1	11.33
CCOc1ccccc1-c1noc(CN2CCCC(O)C2)n1 (configuration not stated)	-2.765
Cc1ocnc1C(=O)N(C)[C@@H]1CC[C@@H](n2ccnc2C)[C@@H]1O	115
CCCn1cc(NC(=O)Nc2ccc(F)c(C(=O)NC)c2)cn1	109.9
O=C(Nc1cc(C(F)(F)F)c[nH]c1=O)N1CCCSCC1	-10.12
COC(=O)C1CCN(C(=O)c2ccc(NS(C)(=O)=O)c(C)c2)CC1	-4.777
Cn1cnc2c1CCN(CC(=O)N(Cc1ccccc1F)C1CC1)C2	-0.08141
O=c1c2cccc(F)c2ncn1CCN1CCNCC1	-5.542
Cc1ccc2nc(CN3CCCC3c3cccnc3)cc(O)c2c1 (configuration not stated)	7.141
O=C(O)C(F)(F)F.O=C(O)C(F)(F)F.O=C(O)C(F)(F)F.c1c[nH]c(CN2CCC3(CC2)COCCN(CCN2CCCC2)C3)c1	-16.15
CC1(C)CC(CC(=O)N2CC(C)(C)[C@@](C)(O)C2)CC(C)(C)N1	-10.88
CCNC(=O)c1ncn2c1CN(C)S(=O)(=O)c1ccccc1-2	6.974
